Shown are actives, neighbours in structure and some others; about 5.8% of the full set was active somewhere.
PINK1 expr mod = modulators of PINK1 expression | PINK1 immunofluorescence, high-content cytometry, 24 h | 410,000 compounds, 0.2% hits | Potency, µM (top dose mostly 76.6 µM), for inactives: at the highest dose activation (PINK1 increase), hits mostly activators | AID 624263; active = well fitted activation curve with a large enough effect; inconclusive = small, poorly fitted or top-dose-only effect; cell line not stated here; note: % of control where 0% means no effect; nearly all actives have a fitted effect of over 65% in size
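Readout is PINK1 immunofluorescence, quantified alongside mitochondrial, cell and nuclear markers by laser-scanning microplate cytometry. Cells from a stable line were exposed to compound titrations (5 concentrations) for 24 hours, with CCCP controls.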
KB-3-1 cytotox = kills parental KB-3-1 adenocarcinoma cells. KB-3-1 viability, CellTiter-Glo ATP luminescence, 72 h. Potency, µM (doses to about 46.1 µM), most hits filed as cytotoxic. 400,000 compounds, 1.4% hits; note: % is set by controls: 0 for no effect and ±100 for the full control effect; nearly all actives have a fitted effect of over 60% in size
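Parental KB-3-1 viability, qHTS format: 72 h compound exposure, 37 °C; CellTiter-Glo; media-only wells and DMSO plates as controls; concentration-effect fits on corrected data.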
12-LOX inh = ALOX12 (human) lipoxygenase inhibition. P18054. purified 12hLO, xylenol orange hydroperoxide absorbance. Potency, µM (titrated, usually from 108 µM), without a hit: at the highest dose activity change, negative = inhibition, actives largely listed as inhibitors. 580,000 compounds, 1.1% hits. AID 1671190; note: % is set by controls: 0 for no effect and ±100 for the full control effect
Target sequence (P18054 whole entry, looked up): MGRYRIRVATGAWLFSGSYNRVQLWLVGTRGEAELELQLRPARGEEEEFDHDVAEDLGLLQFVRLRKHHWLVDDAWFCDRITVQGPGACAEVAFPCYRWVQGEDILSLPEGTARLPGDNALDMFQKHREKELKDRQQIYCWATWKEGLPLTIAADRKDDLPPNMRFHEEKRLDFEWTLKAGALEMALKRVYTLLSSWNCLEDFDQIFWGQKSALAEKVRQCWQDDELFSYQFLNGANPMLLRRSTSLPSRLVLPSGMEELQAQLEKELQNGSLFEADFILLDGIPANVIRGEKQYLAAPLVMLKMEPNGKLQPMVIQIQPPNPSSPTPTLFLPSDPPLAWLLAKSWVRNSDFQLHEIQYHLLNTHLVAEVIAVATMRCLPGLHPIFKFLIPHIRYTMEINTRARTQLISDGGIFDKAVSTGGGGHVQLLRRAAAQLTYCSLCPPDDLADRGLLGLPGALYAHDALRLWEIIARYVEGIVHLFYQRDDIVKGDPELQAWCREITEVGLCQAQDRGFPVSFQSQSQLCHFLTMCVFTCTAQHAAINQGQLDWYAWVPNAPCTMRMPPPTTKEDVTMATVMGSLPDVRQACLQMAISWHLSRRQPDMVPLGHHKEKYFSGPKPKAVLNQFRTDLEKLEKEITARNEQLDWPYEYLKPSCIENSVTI
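Hydroperoxide product was detected by ferrous iron/xylenol orange as the 573 to 405 nm absorbance ratio. Arachidonic acid at 40 uM (final) was turned over for 30 min at room temperature by 150 nM human 12hLO, pH 7.0 Hepes buffer, after 15 min compound preincubation.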
MCF10A rerep = DNA re-replication induction in MCF 10a cells | 350,000 compounds, 2.9% hits | Potency, µM (highest dose often 46.1 µM), inactives show at the top dose activity, positive = re-replication, actives largely listed as activators | MCF 10A DNA re-replication, Hoechst nuclear intensity, 48 h; note: % of control where 0% means no effect; nearly all actives have a fitted effect of over 50% in size
KB-V1 cytotox = kills drug-selected multidrug resistant KB-V1 cells | Potency, µM (highest dose often 46.1 µM), most hits filed as cytotoxic | KB-V1 MDR cells viability, CellTiter-Glo, 72 h | 400,000 compounds, 3.4% hits; note: % is set by controls: 0 for no effect and ±100 for the full control effect; nearly all actives have a fitted effect of over 60% in size
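Drug-selected KB-V1 cells, grown in DMEM lacking phenol red with 10% FBS, receive compound titrations; after three days at 37 degrees C, surviving cell ATP is quantified by CellTiter-Glo luminescence and responses normalized and curve-fitted.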
SW480 rerep = inducers of DNA re-replication in SW480 colon cancer cells; SW480 DNA re-replication, Hoechst DNA content imaging, 48 h; Potency, µM (top dose mostly 46.1 µM), for the others: at the top dose re-replication activation, actives largely listed as activators; 340,000 compounds, 1.8% hits; note: % of control where 0% means no effect; nearly all actives have a fitted effect of over 55% in size
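Treated cells incubate 48 hr (37 C, 5% CO2), are stained 40 min with Hoechst, and nuclear fluorescence is enumerated; a rise in nuclei with high DNA signal marks re-replication.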
The depositor's hits bear a star; i = inactive; ? = inconclusive; / = not tested or not shown; ! = not active in a repeat; [ ] = remark or other dose. Unless noted, calls come from the whole dose curve; as a rule, active = well fitted curve in the direction sought with a large enough effect; inconclusive = small, poorly fitted or top-dose-only effect, or another doubt; inactive = no such curve, though single readings can be large; an effect the other way counts as inactive or inconclusive. Potency is the fitted concentration of half-maximal effect.

SMILES	PINK1 expr mod	KB-3-1 cytotox	12-LOX inh	MCF10A rerep	KB-V1 cytotox	SW480 rerep
CC1CN(C)C(C)(C)CC1O (stereo unspecified)	/	/	20.9%	/	/	/
CC(C)n1nccc1NC(=O)COc1ccc(C#N)cc1Cl	/	/	8.2%	/	/	/
Cc1sc2ncnc(N=Nc3c(O)[nH]c4ccccc34)c2c1C	?	i	1.0%	?	?	-4.7%
COc1ccc(COC(=O)c2sc3nc4n(c(=O)c3c2C)CCC4)cc1	-2.0%	i	-21.5%	26.3%	8.2µM*	-1.0%
CC1CCCC(C)N1C(=O)COC(=O)c1cccc(S(=O)(=O)N(C)c2ccccc2)c1 (stereo unspecified)	1.5%	i	29.4%	17.0%	i	-35.4%
CC1CCCCC12CCc1cc3c4c(c(=O)oc3cc1O2)CCCC4 (stereo unspecified)	/	/	-7.9%	/	/	/
COCCCNC(=S)N/N=C/c1ccc(OC)c(Br)c1	1.4%	i	25.1µM*	29.3%	i	3.26µM*
O=C(c1ccc(-c2ccccc2Cl)o1)N1CCN(S(=O)(=O)c2cccs2)CC1	-1.3%	i	?	?	20.6µM*	22.6%
C=C(C)COc1ccc(-c2n[nH]c(C)c2-c2ccc(OC)cc2)c(O)c1	21.2%	?	?	20.6µM*	?	?
CC(CC(=O)NCc1coc(-c2cccs2)n1)NC(=O)c1ccccc1 (stereo unspecified)	/	/	9.7%	/	/	/
COc1ccc(CN(C)C(=O)/C=C/c2ccc(S(=O)(=O)N3CCCCCC3)cc2)cc1	1.6%	?	0.0%	?	3.26µM*	16.7%
Cc1ccc(Nc2nc(CSc3nnc(-c4ccccc4)n3C)cs2)cc1	-2.0%	?	13.4%	?	i	13.2%
O=C(CN(c1ccc(Br)cc1)S(=O)(=O)c1ccc(Cl)c([N+](=O)[O-])c1)NCC1CCCO1 (stereo unspecified)	-1.9%	i	32.8%	16.4µM*	?	?
Cc1ccc(C)c(S(=O)(=O)N2CCCC2CNC(=O)C(=O)NCc2ccccn2)c1 (stereo unspecified)	2.4%	i	8.1%	-20.9%	i	18.4µM*
COc1ccc(-c2cc(-c3cccnc3)c3cncn3c2)cc1OC	/	/	40.3%[176 µM]	/	/	/
CC(C)Cn1nc(C(=O)Nc2cccc(S(=O)(=O)N3CCCC3)c2)c2ccccc2c1=O	-0.9%	i	-6.0%	17.3%	4.61µM*	6.6%
O=c1c2c3c(sc2ncn1/N=C/c1ccc([N+](=O)[O-])o1)CCCC3	4.3%	20.6µM*	?	4.11µM*	20.6µM*	11.6µM*
COc1ccc(-c2nc(N3CCCCCC3)sc2C(=O)c2ccccc2)cc1	1.1%	i	0.9%	14.6µM*	i	5.6%
COC(=O)C1=C(C)NC(C)=C(C(=O)OCC(C)C)C1c1ccccc1[N+](=O)[O-] (stereo unspecified)	2.4%	i	?	26.6µM*	3.66µM*	?
CC(=O)c1cccc(NC(=O)c2ccc(Br)o2)c1	5.2%[38.3 µM]	?	?	2.4%	?	-0.3%
Cc1cccc(C)c1Nc1nc(N)c(C(=O)c2c(C)[nH]c3ccccc23)s1	/	/	-24.8%	/	/	/
CCc1cccc(NC(=S)N(CCOC)C(C)c2ccco2)c1 (stereo unspecified)	4.3%	i	-2.2%	0.3%	i	-0.5%
CCCCn1nc(NC(=O)c2cccs2)c2cc3ccccc3nc21	7.9%[38.3 µM]	?	-24.8%	?	25.9µM*	?
CCCCCn1c(=O)c(C(=O)c2ccccc2)nc2ccccc21	-2.2%	?	0.0%	-1.3%	11.6µM*	-5.4%
CCCCCCCCCCOC(C)=O	/	/	1.4%[176 µM]	/	/	/
SMILES	PINK1 expr mod	KB-3-1 cytotox	12-LOX inh	MCF10A rerep	KB-V1 cytotox	SW480 rerep
CCOc1ccc(CCNC(=O)CSc2nnnn2-c2ccc(C)cc2C)cc1OCC	-0.9%	i	?	/	?	/
CCOc1ccccc1CN1CCC2(CCN([S+](=O)([O-])c3cccs3)CC2)Oc2ccccc21	/	/	-12.2%	/	/	/
CC(C)NC(=O)NC(=O)COc1ccc(Br)cc1Br	3.6%	i	-11.2%	23.1µM*	?	12.1%
O=C(/C=C/c1ccc(Cl)cc1Cl)N(Cc1ccc(Cl)cc1)C1CCS(=O)(=O)C1 (stereo unspecified)	-0.6%	?	-20.1%	?	5.8µM*	0.0%
CCOc1ccc(S(=O)(=O)Nc2ccccc2C(=O)Nc2ccccc2N2CCOCC2)cc1	11.2µM*	i	19.0%	4.0%	i	-4.8%
C=CCn1c(SCC(=O)NCC)nc2sc3c(c2c1=O)CCC3	4.6%	i	?	-13.9%	i	-9.5%
CC(Nc1nc(-c2cccnc2)nc2ccccc12)c1ccc(F)cc1 (stereo unspecified)	16.9%	?	-15.5%	?	18.4µM*	3.7%
CC(C)NC(=O)c1cc(-c2ccc(Br)cc2)on1	10µM*	i	?	-10.2%	i	-4.4%
CCOc1ccc(C(=O)c2ccncc2)cc1	2.0%[38.3 µM]	i	-0.5%	-1.6%	i	-1.6%
COc1cc2c(NC3CCN(C)CC3)nc(N3CCCN(C)CC3)nc2cc1OCCCCN(C)C	0.1%	16.4µM*	/	/	i	/
CCCCNC(=O)c1cc2c(-c3ccc(Cl)cc3)nn(C)c2s1	4.8%	i	0.6%	?	i	2.7%
CNC(=O)C1CC(=O)N(CCc2ccc(OC)c(OC)c2)C(=Nc2ccc(F)cc2)S1 (stereo unspecified)	-1.1%	i	-20.7%	11.4%	i	?
COc1ccccc1C1=NC(c2ccccc2)CN1c1ccccc1 (stereo unspecified)	11.8%	i	-13.7%	5.17µM*	i	6.51µM*
N#Cc1c(N)[nH]c(=S)c(C#N)c1-c1ccccc1	18.5%[38.3 µM]	i	?	?	i	?
Cc1ccc(NC(=S)NC2CCN(Cc3ccccc3)CC2)cc1	0.2%	i	-10.1%	6.3%	?	-1.9%
CCc1cc(C(=O)N(CC)CC(=O)Nc2ccc(OC)cc2)sc1C	2.7%	i	326.0%	?	18.4µM*	8.8%
N#CC1=C(N)Oc2cc(O)ccc2C1c1ccccc1 (stereo unspecified)	3.2%[38.3 µM]	?	4.47µM*!	?	18.4µM*	3.9%
CC1(C)CC(=O)C2=C(C1)NC(SCC(=O)Nc1ccccc1)=C(C#N)C2c1ccco1 (stereo unspecified)	2.2%	i	-18.6%	16.4µM*	i	?
COc1ccc(S(=O)(=O)Nc2ccccc2C(=O)NC(C)C)cc1OC	0.7%	i	176.6%	-3.8%	i	-3.0%
COc1ccc(NC(=O)Nc2nnc(C(C)C)s2)cc1	-0.8%[38.3 µM]	?	13.8%	-1.9%	16.4µM*	-9.3%
CSc1ccc(CCNC(=O)c2ccc(NC(=O)N3CCSc4nc(C)cc(C)c43)cc2)cc1	/	/	-18.7%	/	/	/

Assay outcomes: PubChem BioAssay, National Center for Advancing Translational Sciences (NCATS)
